Test results published in PubChem BioAssay (Tox21).
Values joined by “and” are separate entries in the source; they are usually repeats but may differ in a detail not shown here. Identical values can stand only once. Inconclusive results are not listed. Some structures have more than one record in an assay (separate samples or runs), and their calls can disagree. Active and inactive are the calls of the source. Unless noted, the call rests on the fitted dose curve; in most records, active means well fitted curve in the direction sought with a large enough effect in the repeat runs; inconclusive means weak or mixed curves; inactive means no such curve, though single readings can be large; an effect the other way counts as inactive or inconclusive.

Assays:
[1] = qHTS assay to identify small molecule antagonists of the androgen receptor (AR) signaling pathway using the MDA cell line in the presence of 0.5 nM R1881 - cell viability counter screen (AID 1259242); further: nearly all actives have a fitted effect of over 45% in size; further: potency means the concentration at half of the fitted maximal effect
How it was run: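 Fluorescence from CellTiter-Fluor, which reports protease activity of live cells, was read 30 min after reagent addition to MDA-kb2 cells that had been incubated 16 hr with compound and 0.5 nM R1881.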

[2] = target: Estrogen receptor (Homo sapiens) (UniProt P03372); assay: qHTS assay to identify small molecule antagonists of the estrogen receptor alpha (ER-alpha) signaling pathway using the BG1 cell line in the presence of 0.1 nM 17-beta-estradiol (AID 1259244); further: nearly all actives have a fitted effect of over 50% in size; further: potency means the concentration at half of the fitted maximal effect
How it was run: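 Quantitative high-throughput screen in VM7Luc4E2 cells: compound plus 0.1 nM E2 (final), 22 h, 37C, 5% CO2; ONE-Glo added, 30 min room temperature, luminescence measured.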

[3] = qHTS assay to identify small molecule phospholipidosis (PLD) inducers (AID 1259344; active means well fitted curve in the direction sought with a large enough effect; an effect the other way counts as inactive or inconclusive)
How it was run: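 Quantitative HTS in HepG2: compound plus LipidTOX Red dye for 24 h, paraformaldehyde fixation with Hoechst 33342, widefield high-content imaging; amiodarone as positive and DMSO as negative control.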

[4] = qHTS assay to identify small molecule HDAC inhibitors (AID 1259364); further: nearly all actives have a fitted effect of over 45% in size; further: potency means the concentration at half of the fitted maximal effect
How it was run: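 Endogenous HDAC class I/II activity was measured in wild-type HCT-116 cells by HDAC-Glo luminescence after 2 h compound treatment.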

[5] = qHTS assay to identify small molecule HDAC inhibitors - cell viability counter screen (AID 1259365); further: nearly all actives have a fitted effect of over 50% in size; further: potency means the concentration at half of the fitted maximal effect
How it was run: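 Wild-type HCT-116 cells were seeded at 1,500 per well, incubated overnight at 37 C, then exposed to compounds in DMSO for 2hr. Viability was read by CellTiter-Glo luminescence after 30min at room temperature.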

[6] = qHTS assay to identify small molecule agonists of the sonic hedgehog signaling (Shh) pathway - cell viability counter screen (AID 1259366); further: nearly all actives have a fitted effect of over 50% in size; further: potency means the concentration at half of the fitted maximal effect
How it was run: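 NIH/3T3-derived 3T3 Gli1-Luc cells (stable Gli1-responsive firefly luciferase reporter) were seeded, rested 4 hr at 37 C/5% CO2, then exposed to compounds in DMSO for 24 hr; viability was read by CellTiter-Fluor fluorescence in the same wells.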

[7] = qHTS assay to identify small molecule antagonists of the sonic hedgehog signaling (Shh) pathway - cell viability counter screen (AID 1259367); further: nearly all actives have a fitted effect of over 55% in size; further: potency means the concentration at half of the fitted maximal effect
How it was run: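 Seed 3T3 Gli1-Luc cells at 2,000 per well; incubate 4 hr; add compound in DMSO, then conditioned medium; incubate at 37C with 5% CO2; add CellTiter-Fluor after 23 hr; read fluorescence 1 hr later.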

[8] = qHTS assay to identify small molecule agonists of the sonic hedgehog signaling (Shh) pathway (AID 1259368; calls by dose curve; further: series mostly up to about 92 µM; nearly all actives have a fitted effect of over 15% in size)
How it was run: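 Luminescent signal was taken as a measure of Gli1-controlled luciferase expression in stably transfected NIH/3T3-derived cells that had been treated for 24 hr with compounds delivered in DMSO.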

[9] = qHTS assay to identify small molecule antagonists of the sonic hedgehog signaling (Shh) pathway (AID 1259369; calls by dose curve; further: nearly all actives have a fitted effect of over 45% in size; further: potency means the concentration at half of the fitted maximal effect)
How it was run: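 Screening used 3T3Gli1-Luc cells at 2,000 per well, compounds delivered in DMSO, and conditioned medium as agonist stimulus; plates incubated 24hr at 37 C and 5% CO2 before a 30min luciferase step.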
On the % scale 0 is the no-effect control and ±100 the full control effect.

Sequence of Estrogen receptor (Homo sapiens) (P03372 whole entry, looked up): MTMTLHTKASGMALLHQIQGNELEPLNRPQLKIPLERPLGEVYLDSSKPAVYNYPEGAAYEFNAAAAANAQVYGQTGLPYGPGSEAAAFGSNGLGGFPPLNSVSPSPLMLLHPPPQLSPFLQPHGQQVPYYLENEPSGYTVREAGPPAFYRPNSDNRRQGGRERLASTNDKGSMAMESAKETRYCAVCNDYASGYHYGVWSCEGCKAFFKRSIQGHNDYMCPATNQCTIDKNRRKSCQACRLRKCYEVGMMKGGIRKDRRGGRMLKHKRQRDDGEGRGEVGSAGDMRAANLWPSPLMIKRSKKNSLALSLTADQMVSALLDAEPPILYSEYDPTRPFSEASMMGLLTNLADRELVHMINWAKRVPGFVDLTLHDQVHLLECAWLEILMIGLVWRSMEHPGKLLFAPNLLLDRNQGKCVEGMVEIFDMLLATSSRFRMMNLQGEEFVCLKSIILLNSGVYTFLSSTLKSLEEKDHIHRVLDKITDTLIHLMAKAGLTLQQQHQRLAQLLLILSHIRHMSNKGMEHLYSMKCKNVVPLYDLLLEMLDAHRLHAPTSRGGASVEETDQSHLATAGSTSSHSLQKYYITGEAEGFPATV

NCCCCCC(=O)O
inactive: Potency [1] | Potency [2] | Potency [3] | Potency [4] | Potency [5] | Potency [6] | Potency [7] | Potency [8] | Potency [9]

CC(C)(C)c1cc(C(C)(C)C)c(O)c(C(C)(C)C)c1
inactive: Potency [1] | Potency [2] | Potency [4] | Potency [5] | Potency [6] | Potency [7] | Potency [8] | Potency [9]

NCCO
inactive and 15.4 µM (active): Potency [9]
inactive: Potency [1] | Potency [2] | Potency [3] | Potency [4] | Potency [5] | Potency [6] | Potency [8]
inactive and 43.3 µM (active): Potency [7]

CC(=O)OCCOCCOCCOC(C)=O
inactive: Potency [1] | Potency [2] | Potency [4] | Potency [5] | Potency [6] | Potency [7] | Potency [8] | Potency [9]

O=c1n(CC2CO2)c(=O)n(CC2CO2)c(=O)n1CC1CO1 (stereo not drawn)
inactive: Potency [1] | Potency [2] | Potency [3] | Potency [4] | Potency [5] | Potency [8]
active: Potency [7] 30.5 µM and 48.6 µM | Potency [9] 963 nM and 3.06 µM

C=CS(=O)(=O)O
inactive: Potency [1] | Potency [2] | Potency [3] | Potency [4] | Potency [5] | Potency [6] | Potency [7] | Potency [8] | Potency [9]

CCCCOCCOC(=O)c1ccccc1C(=O)OCCOCCCC
inactive: Potency [1] | Potency [4] | Potency [5] | Potency [6] | Potency [8]
active: Potency [9] 26.7 µM
47.5 µM (active) and inactive: Potency [2]
53.3 µM (active) and inactive: Potency [7]

Cc1cc(Cc2cc(C)cc(C(C)(C)C)c2O)c(O)c(C(C)(C)C)c1
inactive: Potency [4] | Potency [5] | Potency [8]
active: Potency [1] 30.8 µM | Potency [2] 27.4 µM | Potency [6] 43.5 µM | Potency [7] 61.4 µM

O=C(O)CP(=O)(O)O
inactive: Potency [1] | Potency [2] | Potency [3] | Potency [4] | Potency [5] | Potency [7] | Potency [8] | Potency [9]

CN(C)c1ccc2nc3ccc(=[N+](C)C)cc-3sc2c1
inactive: Potency [3] | Potency [8]
active: Potency [1] 6.11 µM and 1.88 µM | Potency [2] 26.2 µM and 27.3 µM and 29.8 µM | Potency [4] 11.7 µM and 10.9 µM and 13.3 µM | Potency [5] 11.7 µM and 24.3 µM and 11.9 µM | Potency [7] 54.5 µM | Potency [9] 739 nM and 1.09 µM and 596 nM

CC(=O)O[C@]1(C(C)=O)CC[C@H]2[C@@H]3C[C@H](C)C4=CC(=O)CC[C@]4(C)[C@H]3CC[C@@]21C
active: Potency [9] 19.3 µM
inactive: Potency [1] | Potency [2] | Potency [3] | Potency [4] | Potency [5] | Potency [7] | Potency [8]

CCC(C)(C)C(=O)O[C@H]1C[C@@H](C)C=C2C=C[C@H](C)[C@H](CC[C@@H]3C[C@@H](O)CC(=O)O3)[C@H]21
inactive: Potency [1] | Potency [2] | Potency [3] | Potency [4] | Potency [5] | Potency [7] | Potency [8]

CC(C)(C)NCC(O)COc1ccccc1OCC1CCCO1 (stereo not drawn)
inactive: Potency [1] | Potency [2] | Potency [4] | Potency [5] | Potency [6] | Potency [7] | Potency [8]

CC[C@@H](N)CO
inactive: Potency [1] | Potency [2] | Potency [4] | Potency [5] | Potency [6] | Potency [7] | Potency [8]

Cc1cc(C2(c3cc(C)c(O)cc3C)OS(=O)(=O)c3ccccc32)c(C)cc1O
inactive: Potency [2] | Potency [4] | Potency [5] | Potency [8] | Potency [9]
active: Potency [1] 24.3 µM and 15.4 µM | Potency [6] 24.3 µM and 12.2 µM | Potency [7] 27.3 µM and 13.7 µM

O=C(O)c1cc(Cl)cc(Cl)c1
inactive: Potency [1] | Potency [2] | Potency [4] | Potency [5] | Potency [6] | Potency [7] | Potency [8] | Potency [9]

CC(=O)C1=C(C)[C@@H]2C[C@@]3(C1)[C@H](C)CC[C@H]3C2(C)C
inactive: Potency [1] | Potency [2] | Potency [4] | Potency [5] | Potency [6] | Potency [7] | Potency [8] | Potency [9]

Cc1cccc([N+](=O)[O-])c1C(=O)O
inactive: Potency [1] | Potency [2] | Potency [4] | Potency [5] | Potency [6] | Potency [7] | Potency [8] | Potency [9]

c1cnc2cc3c(cc2n1)C1CNCC3C1
inactive: Potency [1] | Potency [2] | Potency [3] | Potency [4] | Potency [5] | Potency [7] | Potency [8] | Potency [9]

CCCNC(C)C(=O)Nc1ccccc1C (stereo not drawn)
inactive: Potency [1] | Potency [2] | Potency [3] | Potency [4] | Potency [5] | Potency [6] | Potency [7] | Potency [8] | Potency [9]

CC(C)CCCCCCc1ccc(O)cc1
inactive: Potency [3] | Potency [4] | Potency [8]
24.8 µM (active) and inactive: Potency [9]
active: Potency [6] 62.2 µM
6.98 µM (active) and inactive: Potency [1]
5.54 µM (active) and inactive: Potency [2]
55.4 µM (active) and inactive: Potency [7]

Nc1nc2ccccc2[nH]1
inactive: Potency [1] | Potency [2] | Potency [4] | Potency [5] | Potency [6] | Potency [7] | Potency [8] | Potency [9]

c1ccc2c(c1)CCCC2C1=NCCN1 (stereo not drawn)
inactive: Potency [1] | Potency [2] | Potency [3] | Potency [4] | Potency [5] | Potency [7] | Potency [8]

CC(C)CCOC(=O)c1ccc(N(C)C)cc1
inactive: Potency [1] | Potency [2] | Potency [3] | Potency [5] | Potency [6] | Potency [7] | Potency [8] | Potency [9]

COC(=O)/C=C/c1ccccc1
inactive and 21.7 µM (active): Potency [9]
inactive: Potency [1] | Potency [2] | Potency [4] | Potency [5] | Potency [6] | Potency [7] | Potency [8]

C=CC(=O)OCCCCCCCC
inactive: Potency [1] | Potency [2] | Potency [4] | Potency [5] | Potency [6] | Potency [7] | Potency [8]

CCCCC/C=C/CC1CC(=O)OC1=O (stereo not drawn)
inactive: Potency [1] | Potency [2] | Potency [4] | Potency [5] | Potency [6] | Potency [7] | Potency [8] | Potency [9]

CCn1cc(C(=O)O)c(=O)c2cc(F)c(N3CCNC(C)C3)c(F)c21 (stereo not drawn)
inactive: Potency [1] | Potency [2] | Potency [3] | Potency [4] | Potency [5] | Potency [6] | Potency [7] | Potency [8] | Potency [9]

O=C(Oc1ccccc1)c1ccccc1O
inactive: Potency [1] | Potency [2] | Potency [3] | Potency [5] | Potency [6] | Potency [7] | Potency [8]
inactive and 54.5 µM (active): Potency [9]

[Cl][In]([Cl])[Cl]
inactive: Potency [1] | Potency [2] | Potency [3] | Potency [4] | Potency [5] | Potency [7] | Potency [8]

CCN1CCCC1CNC(=O)c1cc(S(=O)(=O)CC)c(N)cc1OC (stereo not drawn)
inactive: Potency [1] | Potency [2] | PLD induction [3] -3.27% [at 7.66 µM] | Potency [4] | Potency [5] | Potency [7] | Potency [8] | Potency [9]

COc1nc(C)nc(Cl)c1NC1=NCCN1
inactive: Potency [1] | Potency [2] | Potency [3] | Potency [4] | Potency [5] | Potency [6] | Potency [7] | Potency [8] | Potency [9]

CO[Si](OC)(OC)c1ccccc1
inactive: Potency [1] | Potency [2] | Potency [4] | Potency [5] | Potency [6] | Potency [7] | Potency [8] | Potency [9]

NC(N)=Nc1nc(CSCC/C(N)=N/S(N)(=O)=O)cs1
inactive: Potency [1] | Potency [2] | Potency [3] | Potency [4] | Potency [5] | Potency [7] | Potency [8] | Potency [9]

CCCOC(=O)c1cc(O)c(O)c(O)c1
inactive: Potency [1] | Potency [2] | Potency [3] | Potency [4] | Potency [5] | Potency [7] | Potency [8]
active: Potency [9] 12.1 µM

C=CC(=O)OCCCCCCOC(=O)C=C
inactive: Potency [1] | Potency [2] | Potency [4] | Potency [5] | Potency [8]
active: Potency [6] 31 µM and 61.1 µM | Potency [7] 54.5 µM | Potency [9] 19.6 µM and 19.3 µM

Cc1ccnc2c1NC(=O)c1cccnc1N2C1CC1
inactive: Potency [1] | Potency [3] | Potency [4] | Potency [5] | Potency [6] | Potency [7] | Potency [8] | Potency [9]

O=S(=O)(O)c1ccc2nc(-c3ccccc3)[nH]c2c1
inactive: Potency [1] | Potency [3] | Potency [6] | Potency [7] | Potency [8] | Potency [9]
active: Potency [4] 732 nM and 668 nM | Potency [5] 23.2 µM

CCn1c2ccccc2c2cc(N)ccc21
inactive: Potency [1] | Potency [2] | Potency [5] | Potency [7] | Potency [8]
15.2 µM (active) and inactive: Potency [9]
inactive and 27.3 µM (active): Potency [4]

c1ccc2c(c1)-c1cccc3c1c-2cc1ccccc13
inactive and 545 nM (active): Potency [9]
inactive: Potency [1] | Potency [2] | Potency [4] | Potency [5] | Potency [6] | Potency [7] | Potency [8]

NNCCc1ccccc1
inactive: Potency [1] | Potency [3] | Potency [4] | Potency [5] | Potency [6] | Potency [7] | Potency [9]

CCN(CC)c1ccc2c(C)cc(=O)oc2c1
active: Potency [9] 24.5 µM and 54.5 µM
inactive: Potency [1] | Potency [2] | Potency [4] | Potency [5] | Potency [8]

CC(=O)CC(C)=O
inactive: Potency [1] | Potency [2] | Potency [4] | Potency [5] | Potency [7] | Potency [8] | Potency [9]

CC(C(O)c1ccc(O)cc1)N1CCC(Cc2ccccc2)CC1 (stereo not drawn)
inactive: Potency [1] | Potency [2] | Potency [4] | Potency [5] | Potency [6] | Potency [7] | Potency [8] | Potency [9]

CCCN[C@H]1CCc2nc(N)sc2C1
inactive: Potency [1] | Potency [3] | Potency [4] | Potency [5] | Potency [7] | Potency [8] | Potency [9]
